A selection: hits, their analogues and other compounds. The true share with any hit is near 7.6%.
KB-3-1 tox – kills parental KB-3-1 adenocarcinoma cells | AID 1347075 | 400,000 compounds, 1.4% hits | KB-3-1 viability, CellTiter-Glo ATP luminescence, 72 h | Potency, µM (titrated, usually from 46.1 µM), actives largely listed as cytotoxic; also: potency is read from the fitted curve at half-maximal effect; % is scaled to controls: 0 for no effect and ±100 for the full control effect; nearly all actives have a fitted effect of over 60% in size
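Cells are dispensed, compounds pinned in, plates held at 37 °C for 72 h, then CellTiter-Glo is added and luminescence read after 10 minutes. Cell line: parental KB-3-1 in phenol-red-free DMEM, 10% FBS.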
MCF10A rerep – DNA re-replication induction in MCF 10a cells. MCF 10A DNA re-replication, Hoechst nuclear intensity, 48 h. 350,000 compounds, 2.9% hits. Potency, µM (highest dose often 46.1 µM), for inactives: at the top dose activity, positive = re-replication, most hits filed as activators. AID 624296; also: potency is read from the fitted curve at half-maximal effect; % of control where 0% means no effect; nearly all actives have a fitted effect of over 50% in size
hERG WT inh – blocks the wildtype human KCNH2 potassium channel | Q12809 | U2OS, BacMam KCNH2, thallium flux FluxOr; hits give low values | activity change, % at 1.84 µM | 340,000 compounds, 0.37% hits;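 active = maximum activity change below -70%; inconclusive = maximum activity change between -70% and -50%; inactive = maximum activity change above -50%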; also: % is scaled to controls: 0 for no effect and ±100 for the full control effect
Target sequence (Q12809 whole entry, looked up): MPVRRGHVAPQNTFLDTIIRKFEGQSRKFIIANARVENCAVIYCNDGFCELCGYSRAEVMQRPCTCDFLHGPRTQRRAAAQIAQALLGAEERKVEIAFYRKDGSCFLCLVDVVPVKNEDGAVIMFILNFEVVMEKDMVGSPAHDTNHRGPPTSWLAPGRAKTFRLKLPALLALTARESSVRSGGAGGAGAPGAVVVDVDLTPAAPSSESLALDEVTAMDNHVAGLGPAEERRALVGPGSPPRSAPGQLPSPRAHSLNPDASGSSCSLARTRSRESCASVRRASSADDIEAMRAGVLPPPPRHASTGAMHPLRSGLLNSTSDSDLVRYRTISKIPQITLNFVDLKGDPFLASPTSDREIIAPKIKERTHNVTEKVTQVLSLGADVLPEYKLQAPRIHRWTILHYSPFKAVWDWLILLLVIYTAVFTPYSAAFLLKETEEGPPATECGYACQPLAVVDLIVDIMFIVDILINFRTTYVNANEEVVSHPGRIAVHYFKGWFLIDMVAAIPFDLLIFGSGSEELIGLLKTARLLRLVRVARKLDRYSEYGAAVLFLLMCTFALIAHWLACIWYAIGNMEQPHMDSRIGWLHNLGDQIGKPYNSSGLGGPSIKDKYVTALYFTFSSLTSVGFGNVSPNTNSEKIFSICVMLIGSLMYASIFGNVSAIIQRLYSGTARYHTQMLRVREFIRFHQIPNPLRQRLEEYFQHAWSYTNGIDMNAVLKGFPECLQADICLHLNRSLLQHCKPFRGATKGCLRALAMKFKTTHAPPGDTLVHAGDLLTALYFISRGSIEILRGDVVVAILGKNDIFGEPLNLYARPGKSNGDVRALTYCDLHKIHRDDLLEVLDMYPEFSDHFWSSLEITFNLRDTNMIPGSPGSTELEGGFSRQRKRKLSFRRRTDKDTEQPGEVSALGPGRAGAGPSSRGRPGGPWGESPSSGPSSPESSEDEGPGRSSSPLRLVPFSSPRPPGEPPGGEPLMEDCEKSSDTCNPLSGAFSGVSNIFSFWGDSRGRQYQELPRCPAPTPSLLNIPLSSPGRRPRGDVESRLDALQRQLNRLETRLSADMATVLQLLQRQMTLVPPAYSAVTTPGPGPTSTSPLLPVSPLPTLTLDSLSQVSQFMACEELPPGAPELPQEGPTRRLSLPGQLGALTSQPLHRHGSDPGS
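U2OS cells transduced with wild-type KCNH2 virus are loaded with FluxOr dye for 45 min, and thallium flux is measured in kinetic reads before and after stimulation buffer. Rate constants are normalized to DMSO controls.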
KCNH2 3.1 block – KCNH2 3.1 (human) potassium channel inhibition | activity change, % (tested at about 1.8 µM) | U2OS KCNH2 3.1, thallium flux FluxOr; hits give low values | 340,000 compounds, 0.95% hits;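 active = maximum activity change below -70%; inconclusive = maximum activity change from -70% to -50%; inactive = maximum activity change above -50%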;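 also: thallium influx rate constant from kinetic fluorescence after stimulation buffer; % is scaled to controls: 0 for no effect and ±100 for the full control effect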
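Thallium flux via FluxOr fluorescence (Red40 quencher, 45 min loading) in U2OS cells virally expressing the KCNH2 3.1 isoform (1.77 x 10^8 /mL virus, overnight at 37 C). Rate constants from 2-min kinetic reads post-stimulation, normalised to positive and negative controls.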
KB-V1 cytotox – kills drug-selected multidrug resistant KB-V1 cells | KB-V1 MDR cells viability, CellTiter-Glo, 72 h | Potency, µM (series often up to 46.1 µM), actives largely listed as cytotoxic | 400,000 compounds, 3.4% hits | AID 1347076; also: potency is read from the fitted curve at half-maximal effect; % is scaled to controls: 0 for no effect and ±100 for the full control effect; nearly all actives have a fitted effect of over 60% in size
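KB-V1 cells (P-gp-expressing MDR subline of KB-3-1) in phenol-red-free DMEM with 10% FBS were exposed to library compounds over a concentration series for 72 h at 37 degrees C. Viability read by CellTiter-Glo luminescence; concentration-effect curves fitted after normalization.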
SW480 rereplic – induces DNA re-replication in SW480 colon adenocarcinoma cells; SW480 DNA re-replication, Hoechst DNA content imaging, 48 h; Potency, µM (titrated, usually from 46.1 µM), for the others: top-dose re-replication activation, most hits filed as activators; 340,000 compounds, 1.8% hits; AID 624297; also: potency is read from the fitted curve at half-maximal effect; % of control where 0% means no effect; nearly all actives have a fitted effect of over 55% in size
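Image-based DNA-content assay: after two days of treatment, nuclei were labelled with the DNA dye Hoechst and imaged, and hits were compounds raising the count of nuclei showing high fluorescence intensity.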
* hit, by the source's call; i = inactive; ? = inconclusive; / = not tested or not shown; [ ] = dose if it differs, or a comment. Unless noted, calls follow the shape of the dose curve; as a rule, active = well fitted curve in the direction sought with a large enough effect; inconclusive = small, poorly fitted or top-dose-only effect, or another doubt; inactive = no such curve, though single readings can be large; an effect the other way counts as inactive or inconclusive.

SMILES	KB-3-1 tox	MCF10A rerep	hERG WT inh	KCNH2 3.1 block	KB-V1 cytotox	SW480 rereplic
Cc1ccc(NC(=O)Cc2nn(C)c(=O)c3ccccc23)cc1F	7.3µM*	9%	6	-2	2.1µM*	7%
CCN1CCC(NC(=O)Nc2ccc(F)cc2F)CC1	i	3%	-4	-86*	i	?
Cc1cc(NC(=O)COC(=O)COc2ccc(Cl)c(C)c2)no1	i	/	10	1	?	/
Cc1cccc(N2CC(C(=O)Nc3nnc(SCC(=O)NCC4CCCO4)s3)CC2=O)c1 (stereo unspecified)	i	?	-12	6	i	-3%
COc1ccc(Cc2c(-c3cccc(Br)c3)nc3c(C)cc(Br)cn23)c(C)c1	i	/	/	/	i	/
CCCCCCCCNC(=O)/C(C#N)=C/c1ccc(SC)cc1	i	-14%	2	1	21µM*	2.1µM*
Cc1nn(Cc2c(F)c(F)c(F)c(F)c2F)c(C)c1NC(=O)c1cccc(COc2ccccc2Cl)c1	i	-4%	6	-15	2.6µM*	-2%
O=C(COc1ccc(Br)cc1)N(Cc1ccccc1)c1ccccn1	i	11%	11	-3	18µM*	-3%
C[C@@H]1CCCCO[C@H](CN(C)Cc2ccc(C(F)(F)F)cc2)[C@H](C)CN([C@@H](C)CO)C(=O)c2cc(NC(=O)Cc3ccccc3)ccc2O1	?	/	-17	-12	26µM*	/
O=C(C[C@@H]1C[C@@H]2c3cc(NC(=O)C4CCC4)ccc3O[C@@H]2[C@@H](CO)O1)NCc1ccc(Cl)cc1	i	/	3	13	i	/
COc1ccc(OC)c2[nH]c(=O)c(CCNC(=O)c3ccc(S(=O)(=O)N4CCCC4)cc3)cc12	i	?	6	-7	18µM*	0%
Cc1ccc(C)c(NC(=S)NCc2ccc3[nH]c4c(c3c2)CCCC4)c1	?	?	4	-8	?	?
CC1CCC(NC(=O)c2ccc(S(C)(=O)=O)cc2)CC1 (stereo unspecified)	i	-1%	9	-7	i	-5%
CC[C@@H]1/C=C(\C)C[C@H](C)C[C@H](OC)[C@H]2O[C@@](O)(C(=O)C(=O)N3CCCC[C@H]3C(=O)O[C@H](/C(C)=C/[C@@H]3CC[C@H](Cl)[C@H](OC)C3)[C@H](C)[C@@H](O)CC1=O)[C@H](C)C[C@@H]2OC	/	6%	/	/	/	1%
NS(=O)(=O)c1ccc(NC(=O)COC(=O)c2cccc(S(=O)(=O)N3CCCC3)c2)cc1	i	-15%	-4	3	i	-2%
CCN(CC)C(=O)CSc1nnc(-c2cc3ccccc3cc2O)n1CC	3.3µM*	-1%	-12	-20	2.9µM*	-1%
O=C(CN1CCN(S(=O)(=O)c2ccc(Br)s2)CC1)NC1CCCCC1	i	-1%	0	-3	10µM*	-2%
CCn1cc(S(=O)(=O)c2ccccc2)c(=O)c2cc(F)c(N3CCCC3)cc21	i	/	/	/	i	/
COc1ccc(Nc2nc(NCc3ccco3)nc(N/N=C/c3ccc(O)cc3)n2)cc1	?	?	-30	-90*	i	-5%
CC(C)c1ccc(NS(=O)(=O)c2ccc3c(c2)NC(=O)CO3)cc1	i	-1%	0	6	i	-12%
C=C(C)CNC(=S)NNC(=O)CCn1c2ccccc2c2ccccc21	?	?	1	4	18µM*	?
COc1cc(CNC(=O)c2ccc3c(c2)N(C)C(=O)C2CCCCN32)cc(OC)c1OC (stereo unspecified)	i	/	/	/	i	/
COc1ccc(C(=O)C[n+]2ccc(N(C)C)cc2)cc1	5.2µM*	?	8	14	i	?
O=C(Nc1cc(S(=O)(=O)N2CCOCC2)ccc1N1CCCC1)c1cc(F)c(F)cc1Cl	i	-1%	2	-9	16µM*	-3%
Oc1ccc(Cl)cc1C1=NNC(c2ccc(Cl)cc2)C1 (stereo unspecified)	23µM*	18µM*	18	-10	?	?
SMILES	KB-3-1 tox	MCF10A rerep	hERG WT inh	KCNH2 3.1 block	KB-V1 cytotox	SW480 rereplic
O=C(NCc1nc2ccccc2[nH]1)C1=C[C@@H](c2ccc(Br)cc2)C[C@@H](OCCCCO)O1	i	5%	-35	-89*	?	1%
COC(=O)c1c(NC(=O)c2ccccc2)sc(C(=O)c2ccccc2)c1C	?	6.5µM*	5	2	?	2%
OCc1nc2ccccc2n1CC(O)Cn1ccc2ccccc21 (stereo unspecified)	?	6%	1	0	21µM*	-3%
CC(=O)c1sc(N/N=C\c2ccccc2O)nc1C	?	16µM*	-6	-15	i	?
CCOC(=O)c1c(NC(=O)c2cc3n(n2)C(C(F)(F)F)CC(c2ccccc2)N3)sc(C)c1C (stereo unspecified)	i	22%	-20	-5	i	16µM*
Cn1c(=O)c2c(nc(Cl)n2Cc2ccncc2)n(C)c1=O	i	23%	1	-5	i	?
Cc1ccccc1OCC(=O)NNC(=S)NC(=O)c1ccco1	?	14µM*	32	-12	i	?
CCc1cc(C(=O)Nc2cnn(Cc3ccc(F)cc3)c2)no1	i	/	/	/	i	/
O=C1C=C(c2ccc3[nH]ccc3c2)C[C@@H](c2ccc(F)cc2)C1	?	21µM*	/	/	i	2%
Cc1ccc(C(=O)Nc2nc(C(N)Cc3ccc(C(F)(F)F)cc3)cs2)cc1 (stereo unspecified)	i	/	/	/	i	/
C/C(=N\NC(=O)c1ccccc1O)c1c(O)cc(C)oc1=O	i	?	7	-48	?	5.8µM*
CCOc1ccc(CCNC(=O)c2ccc(CS(=O)(=O)Cc3ccccc3Cl)o2)cc1OCC	i	/	/	/	?	/
COc1ccc(NC(=O)Cc2ccc(-c3ccccc3)cc2)cn1	?	?	-4	16	13µM*	?
Cc1ccccc1OCC(=O)N(Cc1cccs1)C1CCS(=O)(=O)C1 (stereo unspecified)	i	-178%[0.0737 µM]	4	-7	i	-5%
COc1ccc(-c2cc(-c3nnc(COC(=O)c4ccc(O)cc4)o3)c3ccccc3n2)cc1OC	i	?	-14	16	?	?
CSc1nc(Nc2ccc(Cl)cc2)c(C#N)c(=O)[nH]1	5.2µM*	15%	-2	-13	5.2µM*	-2%
CC(C)OCCCNC(=O)CN1C(=O)c2ccccc2Sc2ncccc21	i	/	/	/	i	/
COCn1ccnc1C(O)(c1ccc(OC)cc1)c1ccc(OC)cc1	i	-3%	2	1	i	-2%

High-throughput results from PubChem.
